{
  "source": "PubChem BioAssay AID463173",
  "about": "(ICCB-Longwood Screening Facility, Harvard Medical School, 2010)",
  "note": "Among all 52,000 compounds or so, about 4,300 (8.3%) were called active. What follows is part of a selection rich in actives, with near analogues and random picks from the rest. A number with no mark means an inactive call. Cut-off read from the data, not from the text of the source: active = survival mostly below about 52% (no sharp cut-off); inactive = mostly above about 56%.",
  "data": [
    {"system": "DeltatarO mutant", "test": "growth inhibition of S. aureus wild type versus tarO mutant, primary screen, teichoic acid synthesis inhibitors, RN4220, OD600 (AID 463173)", "details": "OD600, 18 h, stronger effect = lower value, screened at 18.75 µg/mL (by protocol)", "values": [
      {"smiles": "Cc1cc(C)c2oc(-c3cccc(NC(=O)c4cccc(F)c4)c3C)nc2c1", "survival": "72%"},
      {"smiles": "Cc1ccc2nc(NCc3ccccc3Cl)c3nnnn3c2c1", "survival": "91%"},
      {"smiles": "N#Cc1ccc(C(=O)NCc2ccc3c(c2)CCN3C(=O)c2ccc(F)cc2)cc1", "survival": "83%"},
      {"smiles": "c1ccc(Nc2nc(N3CCCCC3)nc(N3CCCCC3)n2)cc1", "survival": "106%"},
      {"smiles": "Cc1ccc(C(=O)N2CCC(c3c[nH]c4ccccc34)(c3c[nH]c4ccccc34)CC2)cc1", "survival": "87%"},
      {"smiles": "COc1ccc(Br)cc1Cn1nnc(C(=O)Nc2ccc(C)cc2C)c1N", "survival": "48%"},
      {"smiles": "O=C(NCc1ccc(F)cc1)C(=O)Nc1ccc2nc3n(c(=O)c2c1)CCCCC3", "survival": "94%"},
      {"smiles": "COC(=O)c1c(NC(=O)CS(=O)(=O)c2ccc(C)cc2)sc2c1CCCC2", "survival": "-4% (active)"},
      {"smiles": "CCCN1C(=O)c2ccccc2NC1c1cc(OC)c(OC)c(OC)c1", "note": "(configuration not stated)", "survival": "96%"},
      {"smiles": "CCc1ccccc1NS(=O)(=O)c1ccc2[nH]cc(C(=O)N(CC(C)C)CC(C)C)c(=O)c2c1", "survival": "84%"},
      {"smiles": "CCOC(=O)c1cc(-c2ccccc2)n(-c2cccc(C(=O)Nc3ccc(OC)cc3)c2)c1C", "survival": "83%"},
      {"smiles": "COC(=O)c1ccc(NC(=O)c2nn(C)c3c2CS(=O)(=O)c2ccccc2-3)cc1", "survival": "81%"},
      {"smiles": "Cc1ccc2nc(Nc3ccc(Br)cc3)nc(-c3ccccc3)c2c1", "survival": "35% (active)"},
      {"smiles": "COc1ccc(-c2noc(CC(=O)N(C)c3cc(Cl)c(OC)cc3OC)n2)cc1", "survival": "82%"},
      {"smiles": "CC(C)C(=O)NCC(c1ccc2c(c1)OCO2)N1CCN(c2ccccc2F)CC1", "note": "(configuration not stated)", "survival": "74%"},
      {"smiles": "Cc1cccc(CN2C(=O)c3ccccc3Sc3ccc(C(=O)NCc4cccs4)cc32)c1", "survival": "93%"},
      {"smiles": "Cc1sc2c(c1C)c(=O)n(CCc1ccccc1)c(=O)n2Cc1cccc(F)c1", "survival": "16% (active)"},
      {"smiles": "CCc1ccc2oc(C(=O)Nc3cc(C)ccc3C)cc(=O)c2c1", "survival": "52%"},
      {"smiles": "Cn1c(=O)c2c(-c3ccccc3)n3c(c2n(C)c1=O)C(c1ccc([N+](=O)[O-])cc1)Nc1ccccc1-3", "note": "(configuration not stated)", "survival": "34% (active)"},
      {"smiles": "CCOc1ccc(CCNC(=O)Cn2nnc(-c3ccc(C(F)(F)F)cc3)n2)cc1OCC", "survival": "82%"},
      {"smiles": "COCCn1c(C)cc(O)c(C(c2ccc(OC)cc2)N2CCN(c3ccccc3)CC2)c1=O", "note": "(configuration not stated)", "survival": "58%"},
      {"smiles": "CCc1ccccc1NC(=O)CSc1nnc(-c2cc(OC)c(OC)c(OC)c2)o1", "survival": "111%"},
      {"smiles": "COC(=O)c1cc(-c2cocc2C=C(C#N)C#N)ccc1Cl", "survival": "84%"},
      {"smiles": "O=C(NCCc1csc2nc(-c3ccccc3F)nn12)C(=O)Nc1cc(F)ccc1F", "survival": "79%"},
      {"smiles": "CCOc1ccc(C2Nc3c(C)cccc3-c3cc(C)nn32)cc1", "note": "(configuration not stated)", "survival": "0% (active)"},
      {"smiles": "CCOc1cc(C2c3c(-c4ccccc4O)n[nH]c3C(=O)N2Cc2cccnc2)ccc1O", "note": "(configuration not stated)", "survival": "93%"},
      {"smiles": "COc1ccc(N(CC(=O)NCCc2ccccc2)S(=O)(=O)c2ccccc2)c(OC)c1", "survival": "57%"},
      {"smiles": "CC1=C(C(=O)OC2CCCCCC2)C(c2c(Cl)cccc2Cl)CC(=O)N1", "note": "(configuration not stated)", "survival": "32% (active)"},
      {"smiles": "CC(C)(C)c1ccc(S(=O)(=O)N2CCC(c3ccncc3)CC2)cc1", "survival": "109%"},
      {"smiles": "COc1ccc(Cl)cc1NC(=O)NCCn1c(=O)oc2ccc(C)cc21", "survival": "46% (active)"},
      {"smiles": "Cc1ccc(C2C=C(c3ccccc3)Nc3nc(NS(=O)(=O)c4ccccc4)nn32)cc1", "note": "(configuration not stated)", "survival": "68%"},
      {"smiles": "O=C(CCNS(=O)(=O)c1ccc2c(c1)CCN2C(=O)C1CC1)N1CCN(c2cccc(Cl)c2)CC1", "survival": "122%"},
      {"smiles": "Cc1ccc(C(=O)c2oc3ccccc3c2NC(=O)Cc2ccccc2)cc1", "survival": "50%"},
      {"smiles": "Cc1ccc(CNC(=O)c2ccc3c(c2)c(C)c(C)n3Cc2ccc(Cl)cc2)o1", "survival": "75%"},
      {"smiles": "COC(=O)c1ccc(NC(=O)c2c(-c3ccccc3)c(-c3ccccc3)nn(C)c2=O)cc1", "survival": "58%"},
      {"smiles": "Cc1c(Cl)ccc2sc(N3CCN(C(=O)CS(=O)(=O)c4ccccc4)CC3)nc12", "survival": "106%"},
      {"smiles": "CCC(=O)N1CCCc2cc(S(=O)(=O)N3CCC(C(=O)NC4CCC(C)CC4)CC3)ccc21", "note": "(configuration not stated)", "survival": "123%"},
      {"smiles": "CCc1ccccc1NC(=O)Nc1c(C)n(C)n(-c2ccccc2)c1=O", "survival": "88%"},
      {"smiles": "CCCCCn1c(-c2ccc(OC)c(OC)c2)nc2ccccc21", "survival": "1% (active)"},
      {"smiles": "Cc1cc(F)ccc1Nc1nc2ccc(Cl)cc2n2cnnc12", "survival": "90%"},
      {"smiles": "O=S(=O)(c1ccc(C2CCCCC2)cc1)N1CCN(c2ccc(Cl)c(Cl)c2)CC1", "survival": "54% (active)"},
      {"smiles": "CCn1c(SCc2ccccc2C)nc(=O)c2c(C(=O)OC)cc(C3CC3)nc21", "survival": "71%"},
      {"smiles": "COc1ccc2c(c1)N(C)/C(=C1/SC(=O)N(c3ccccc3)C1=O)S2", "survival": "94%"},
      {"smiles": "CCn1cc(C(=O)NCc2ccccc2Cl)c(=O)c2cc(S(=O)(=O)N3CCOCC3)ccc21", "survival": "75%"},
      {"smiles": "CCS(=O)(=O)c1ncc(N(Cc2ccco2)Cc2sccc2C)c(C(=O)Nc2cc(C)ccc2C)n1", "survival": "106%"},
      {"smiles": "O=C(Nc1ccc(F)cc1F)C1CCN(c2ncccn2)CC1", "survival": "58%"},
      {"smiles": "COC(=O)c1ccc(Nc2nc(-c3ccc(C)cc3)nc3ccccc23)cc1", "survival": "9% (active)"},
      {"smiles": "N#Cc1ccc(NC(=O)c2ccc3c(c2)nnn3C2CCCC2)cc1", "survival": "126%"},
      {"smiles": "CC1CCC(NC(=O)c2cc3c(Cl)nc4ccccc4c3s2)CC1", "note": "(configuration not stated)", "survival": "87%"},
      {"smiles": "O=C(CSc1nc2ccccc2o1)Nc1ccc(S(=O)(=O)NC2CCCC2)cc1", "survival": "66%"},
      {"smiles": "Cc1nc2ccn(Cc3cccs3)c(=O)c2cc1C(=O)NCc1ccc(Br)cc1", "survival": "70%"},
      {"smiles": "COC(=O)Cn1c(=NC(=O)c2ccc3c(c2)OCCO3)sc2ccccc21", "survival": "97%"},
      {"smiles": "Cc1nn(C(=O)COc2ccccc2Br)c(C)c1Sc1ccccc1", "survival": "54%"},
      {"smiles": "CCOCCCNC(=O)c1ccc(-n2c(-c3ccccc3)cc3c2CCCCC3)cc1", "survival": "49%"},
      {"smiles": "CN(C)c1ccc(/C=C/C=c2\\sc3nc4ccccc4n3c2=O)cc1", "survival": "102%"},
      {"smiles": "COc1ccc(CCNC(=O)C2CCN(c3nc4ccccc4nc3C(F)(F)F)CC2)cc1OC", "survival": "92%"},
      {"smiles": "FC(F)(F)c1cccc(N2CCN(c3nc4ccccc4n4cnnc34)CC2)c1", "survival": "25% (active)"},
      {"smiles": "Cc1cc(C)c2c(-n3cccc3)c(C(=O)NCC(C)c3ccccc3)sc2n1", "note": "(configuration not stated)", "survival": "86%"},
      {"smiles": "CC(C)Oc1ccc(CNC(=O)c2ccc(CS(=O)c3cccc(Cl)c3)o2)cc1", "note": "(configuration not stated)", "survival": "52% (active)"},
      {"smiles": "Cc1nn(C(C)(C)C)c(OC(=O)C(C)(C)C)c1Sc1ccccc1", "survival": "-10% (active)"},
      {"smiles": "COc1ccc(Nc2nc3c(S(=O)(=O)c4ccccc4)nnn3c3ccc(Cl)cc23)cc1OC", "survival": "117%"},
      {"smiles": "CCS(=O)(=O)c1ncc(Cl)c(C(=O)N(Cc2ccccc2)c2ccc(OC)cc2)n1", "survival": "36% (active)"},
      {"smiles": "COc1cc(C2N=C(N)Nc3nc4ccccc4n32)ccc1OCCC(C)C", "note": "(configuration not stated)", "survival": "68%"},
      {"smiles": "COc1ccc(OCc2ccc(-c3nc(C#N)c(NCc4cccnc4)o3)o2)cc1", "survival": "56%"},
      {"smiles": "COc1cc(NC(=O)c2noc3c2CC(C)CC3)c(OC)cc1Cl", "note": "(configuration not stated)", "survival": "69%"},
      {"smiles": "COc1ccc(-n2c(=O)c3ccccc3n(CC(=O)NCCc3ccccc3)c2=O)c(OC)c1", "survival": "74%"},
      {"smiles": "CCCCOc1ccc(C(=O)Nc2ccc3oc(-c4cccnc4)nc3c2)cc1", "survival": "69%"},
      {"smiles": "Cc1ccc(CNC(=O)CSc2ncc(S(=O)(=O)c3ccc(Br)cc3)c(=O)[nH]2)cc1", "survival": "125%"},
      {"smiles": "O=C(CN1C(=O)CCn2nc(-c3ccccc3)cc21)NCc1ccccc1", "survival": "106%"},
      {"smiles": "Cc1cccc(N2CCN(C(=O)CN3C(=O)COc4ccc(S(=O)(=O)N5CCC(C)CC5)cc43)CC2C)c1", "note": "(configuration not stated)", "survival": "67%"},
      {"smiles": "Cc1c(-c2ccccc2)nc2ccccc2c1C(=O)O", "survival": "95%"},
      {"smiles": "Cc1cc(Nc2cccc(F)c2)n2nc(-c3ccco3)nc2n1", "survival": "89%"},
      {"smiles": "CCOCCn1ccc2c(OCC(=O)Nc3ccc(C(N)=O)cc3)cccc2c1=O", "survival": "37% (active)"},
      {"smiles": "CCOC(=O)C1CCN(c2c(C(=O)c3ccc(OCC)cc3)cnc3ccc(OC)cc23)CC1", "survival": "37%"},
      {"smiles": "CCc1cccc(NC(=O)C(Cc2ccccc2)NS(=O)(=O)c2ccc3c(c2)c(=O)n(C)c(=O)n3C)c1", "note": "(configuration not stated)", "survival": "54%"},
      {"smiles": "COc1ccc(C(=O)Nc2ccc3oc(-c4cccnc4)nc3c2)cc1OC", "survival": "62%"},
      {"smiles": "CCN1C(=O)c2ccccc2Sc2ccc(NC(=O)Nc3ccccc3OC)cc21", "survival": "61%"},
      {"smiles": "COC(=O)C1CCN(C(c2ccccc2)c2sc3nc(-c4ccco4)nn3c2O)CC1", "note": "(configuration not stated)", "survival": "57%"},
      {"smiles": "Cc1cc(C)cc(-n2c(SCC(=O)Nc3ccc4c(c3)OCCO4)nc3c([nH]c4ccccc43)c2=O)c1", "survival": "126%"},
      {"smiles": "Cc1ccc(C)c(Cn2c(=O)n(Cc3ccco3)c(=O)c3oc4ccccc4c32)c1", "survival": "97%"},
      {"smiles": "Cc1ccc(OCC(=O)Nc2cccc(C(=O)OCc3cc(=O)n4c(C)csc4n3)c2)cc1", "survival": "89%"},
      {"smiles": "CCOc1ccccc1NC(=O)C1=C(C)Nc2ncnn2C1c1ccccn1", "note": "(configuration not stated)", "survival": "25% (active)"},
      {"smiles": "O=C(NCc1ccco1)C1CCN(C(=O)N2CCOc3ccccc32)CC1", "survival": "80%"},
      {"smiles": "CCOC(=O)c1ccc2nc(C)cc(Nc3ccc(OC(C)C)cc3)c2c1", "survival": "133%"},
      {"smiles": "O=C(NCc1ccco1)c1ccc2c(c1)N(Cc1cccc(Cl)c1)C(=O)c1ccccc1S2(=O)=O", "survival": "46% (active)"},
      {"smiles": "Cc1ccc2c(c1)-c1c(cnn1CC(=O)N1CCN(c3ccccc3F)CC1)CO2", "survival": "73%"},
      {"smiles": "COc1cc(N2C(=O)CSC23C(=O)N(C)c2ccccc23)cc(OC)c1OC", "note": "(configuration not stated)", "survival": "66%"}
    ]}
  ]
}
